# Reference: the supplement of paper PMC11417369
# Over roughly 25,000 sequences, “ln(normalized median fluorescence intensity)” has its median near 9.7; the highest 2% begin near 11. What follows is part of a selection rich in the highest values, with near analogues and random picks from the rest.
# Test system: PfAP2-HC AP2 domain (GST-tagged)
# Experiment: gcPBM binding intensity (ln(normalized median fluorescence intensity)); higher = stronger DNA binding
# Summary of the method: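 Binding intensity values are the highest Masliner-normalised natural-log median intensity among replicate spots of either probe orientation. The binding step lasted 1 h in 1× PBS with 1% milk, 0.2 mg/ml BSA, 0.5% salmon testes DNA and 0.03% Triton X-100, using GST-tagged P. falciparum DNA-binding domains expressed in E. coli on an Agilent 4 × 180k array of primer-extended double-stranded 36-bp intergenic genomic probes plus negative controls. Alexa488 anti-GST antibody and a 488 nm scan detected bound protein.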
row,Sequence,gcPBM binding intensity (ln)
1,TGTACATATATATAATATATATATCATCATATTTTC [CACACA_negctrl_site1750],9.69
2,AATATATGGTTTCATGATATAAAATTCAATTTAATG [GTGCAC_negctrl_site610],9.51
3,TATATATATATTTATACACACACATATATTTATATA [CACACA_site8054],10.1
4,CAATTTGGTGTACAGGTGCACATGCCTCACGATAAA [GTGCAC_site9650],9.61
5,ATCTTATATGATCACACACACACGCACAAAACAGAA [CACACA_site4913],10.4
6,AATGGCAAAATAGGCACACACACATATACAGATATA [CACACA_site4726],10.6
7,TAAAACATAAGAGACACACACACATATATATATATA [CACACA_site3643],10.9
8,AAAAAAAAAAAAAAAACACACATACACCCCCACCCA [CACACA_site9117],10.2
9,AATGGCAAAATAGGCACACACACATATACATATATA [CACACA_site1058],10.9
10,TAATTAAAATCATATACACACCCATATATATATATA [CACACA_site8524],10
11,ACCGTGGGAGGACACACACACACACGCACATATATA [CACACA_site6289],11.1
12,CACGCACGCACATACACACACATACACATATAAATA [CACACA_site6907],10.1
13,TATTGTTGTTCATGTACACACTATAATAAAAGCAAT [CACACA_site6148],9.62
14,AATAAATAAAAATGCACACAGTTAACATGTTGAATT [CACACA_site4795],10.2
15,AAAAAAAAAAAAAAAAGTACTAATTGAATATTAAAC [XGTACX_site3383],9.44
16,CTATATGTTAAATTCTCACACATTATTACAATTTAA [CACACA_site5979],9.67
17,GAATACACCACGCACACACACTTGAGAAAAAATAAA [CACACA_site7747],10.3
18,TTTATTTATTAATACACACACACACGCCCACAAAAT [CACACA_site6253],10.5
19,CAATATAAAAAACACACGCACACAAAAAAAAAAAAA [CACACA_site3521],10.3
20,AAGGATATAAAAAAACGTACGTACGATAATATAATT [XGTACX_site1292],9.86

row,Sequence,gcPBM binding intensity (ln)
1,AAAAAAAATACATACACACACACACGCACATATATA [CACACA_site7645],11.7
2,TAAACACCCATACATACACACATACATACACCCATA [CACACA_site5125],10
3,AAAGATAAAAAAAGTACACACACACCGATATATATA [CACACA_site9006],10.6
4,TCACAAATGTATTATACACACAAGTTTTCTTTAATA [CACACA_site4107],9.71
5,ATATACTATTAACCACATATGTGTGTTAATTTATAT [GTGCAC_negctrl_site315],9.79
6,TAAAAGTTGAAGCACACACACAAAAGAAATACAATA [CACACA_site6649],11.3
7,AACGAAGCATAAAATGTTATGTATATATATAAATAT [TGCATGCA_negctrl_site304],9.79
8,ATATTATACATTTATACACACATAAAAAGACAAAAA [CACACA_site3565],9.92
9,TCATTCATATGTTACACACACACACCCACATAAAAA [CACACA_site3245],11.2
10,CTTACCAAAAAACACACACACACAAAATATATAAAT [CACACA_site1870],11.2
11,TTTAAAACCTTACATACACACAAATATATATATATA [CACACA_site677],10
12,AACACGCGCAGACACACACACACACGCACATATATA [CACACA_site7104],10.9
13,TATTAATACAGACACACACACACACCCAATAAAATA [CACACA_site243],10.8
14,ATTAAATACATTAACACACACACAAATATATACATA [CACACA_site2881],10.7
15,TACATAAATTAAAACACACACACACCCAAAAAAAAA [CACACA_site2261],10.5
16,TATATTTTTATAATAACACACGATATATGTTTAGGA [CACACA_site1283],9.63
17,TGCAGTCTGGAGAAAAGTACACAGTATCTGGTAGCT [XGTACX_site2013],9.58
18,TATATTTAAGTACATAAATAAGCCCATTTACATACA [CACACA_negctrl_site1224],9.37
19,GAATATGTTAACATTTGTACATAAAATTTTTTACAA [XGTACX_site2444],9.49
20,CATCATATAAATTCAAGTACAAGAAAAAGTAATATA [XGTACX_site2383],9.64

row,Sequence,gcPBM binding intensity (ln)
1,ATTAAATACATTAACACACACACAAATATGTACATA [CACACA_site7372],11
2,TTATGGTATAAAAAAATACACACTTATATATATTCT [CACACA_site488],9.72
3,AACAAATACGAACACACACACACACTAAAAAAAAAA [CACACA_site6386],10.8
4,TATTGTAAGAAAGGCACACAGATAAAATTATTATAT [CACACA_site2921],9.87
5,CACAAAAATAAACACACACACATATATATTTATTAT [CACACA_site5923],11.1
6,AATATAAACAAACACACACACATATATATATATATT [CACACA_site5592],10.3
7,ATTAAATGATCAAGGTGTACATTAACAAGAACTATA [XGTACX_site7022],9.72
8,GTATATATTTAAACACGTACACAAAACCCAAAAAAT [XGTACX_site8110],9.95
9,ATTACTAAAAAATATAAACACACATATATTTTACAT [CACACA_site8633],9.88
10,AACATAATTAAAAATTGTACAGAATTTCAATCGAAA [XGTACX_site7542],9.62
11,GCACATAAATATATGACACACACACCGATTATATAT [CACACA_site9003],10.8
12,TAAATAAATACATACACACACATACAGATATATATA [CACACA_site5690],10.5
13,TTTTATCACATTATTGCACACACATAAAGAAAAAAA [CACACA_site8922],9.98
14,GAGTTTTAATGTAATAGTACTTTAATTATTATATAT [XGTACX_site4527],9.7
15,AATTAACAAAAACACACACACACACCCACAAAAAAA [CACACA_site517],11.4
16,TAAAAAGGAAAACACACACACACATATATATATATA [CACACA_site3588],11.4
17,CAATATAAAAAACACACACACAAACATATATTTATA [CACACA_site3703],10.5
18,TTATAAATAAAAAATACACACATATATATATATATA [CACACA_site207],9.57
19,TATCATTTGGTCTTTTACTTTTTCTGTTTTTTTTTT [CACACA_negctrl_site976],9.91
